What all share (assay): DAPPL (digital affinity profiling via proximity ligation, sequencing); 10 mM Tris-HCl pH 7.5, 50 mM NaCl, 1 mM DTT, 4% glycerol, room temperature, 30 min; GST-TFs on glutathione beads, 16-mer random dsDNA library, 0.1% formaldehyde crosslink after washing; high values mean tight binding
Details in all cases: protein: recombinant; tags: N-terminal GST; dsDNA, one strand shown

The target of one assay is T1, ERF (Homo sapiens, UniProt P50548 1-548).
T1 sequence: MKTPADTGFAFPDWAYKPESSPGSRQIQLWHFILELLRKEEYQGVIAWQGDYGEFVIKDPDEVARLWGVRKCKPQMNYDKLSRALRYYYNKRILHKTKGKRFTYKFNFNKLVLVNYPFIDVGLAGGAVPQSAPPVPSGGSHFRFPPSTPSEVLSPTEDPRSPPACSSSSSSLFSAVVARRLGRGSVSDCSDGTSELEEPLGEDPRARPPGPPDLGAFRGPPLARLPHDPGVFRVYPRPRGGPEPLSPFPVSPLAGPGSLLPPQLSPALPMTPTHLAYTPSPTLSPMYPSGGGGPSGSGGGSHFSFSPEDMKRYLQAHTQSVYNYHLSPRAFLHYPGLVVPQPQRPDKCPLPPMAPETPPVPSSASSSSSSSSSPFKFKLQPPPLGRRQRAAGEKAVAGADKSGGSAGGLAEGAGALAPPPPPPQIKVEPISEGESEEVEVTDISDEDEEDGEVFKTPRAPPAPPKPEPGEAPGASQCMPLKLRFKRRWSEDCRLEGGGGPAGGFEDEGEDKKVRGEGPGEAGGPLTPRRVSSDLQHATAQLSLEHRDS
An outline of the steps: (§1)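 Binding signal is each hexamer's read frequency for a factor divided by its frequency in the tag-only sample. The factors were GST-fused human transcription factors from yeast, captured on glutathione beads, DNA-barcoded and pooled with that sample. Pools were incubated with 200 nmole of a random double-stranded 16-mer DNA library in Tris/NaCl/DTT/glycerol buffer at room temperature for 30 min, then washed, crosslinked with 0.1% formaldehyde, proximity-ligated with BsaI/T4 ligase (1 h, 37 °C), PCR-amplified and sequenced on an Illumina NextSeq500.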

For another assay, the target named is T2, ETV3L (Homo sapiens, UniProt Q6ZN32 1-361).
T2 sequence: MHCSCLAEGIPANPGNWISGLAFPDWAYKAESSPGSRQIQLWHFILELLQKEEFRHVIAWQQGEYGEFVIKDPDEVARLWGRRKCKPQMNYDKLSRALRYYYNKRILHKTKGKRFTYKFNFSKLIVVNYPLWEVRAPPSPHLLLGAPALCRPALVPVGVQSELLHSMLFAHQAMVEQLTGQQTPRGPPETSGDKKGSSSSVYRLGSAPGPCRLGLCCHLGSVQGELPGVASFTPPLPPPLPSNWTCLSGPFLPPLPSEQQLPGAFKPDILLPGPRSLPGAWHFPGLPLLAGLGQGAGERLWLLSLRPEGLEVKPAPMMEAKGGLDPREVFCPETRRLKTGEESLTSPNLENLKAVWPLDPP
An outline of the steps: as §1

The target in a further assay is T3, ETS2 (Homo sapiens, UniProt P15036 1-469).
T3 sequence: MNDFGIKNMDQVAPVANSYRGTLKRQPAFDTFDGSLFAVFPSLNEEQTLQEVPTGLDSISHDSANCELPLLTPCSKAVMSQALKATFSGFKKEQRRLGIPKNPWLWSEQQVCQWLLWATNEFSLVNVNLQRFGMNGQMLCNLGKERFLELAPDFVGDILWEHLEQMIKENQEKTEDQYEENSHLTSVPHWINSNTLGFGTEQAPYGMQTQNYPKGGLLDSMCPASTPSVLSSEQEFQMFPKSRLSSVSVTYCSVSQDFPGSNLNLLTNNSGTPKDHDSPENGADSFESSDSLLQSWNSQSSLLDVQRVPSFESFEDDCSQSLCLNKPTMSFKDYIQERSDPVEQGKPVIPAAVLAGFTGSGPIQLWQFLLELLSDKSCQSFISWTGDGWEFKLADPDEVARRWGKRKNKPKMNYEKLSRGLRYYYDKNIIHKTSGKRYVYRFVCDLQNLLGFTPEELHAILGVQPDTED
An outline of the steps:
as §1

Another assay concerns the target T4, SPDEF (Homo sapiens, UniProt O95238 1-335).
T4 sequence: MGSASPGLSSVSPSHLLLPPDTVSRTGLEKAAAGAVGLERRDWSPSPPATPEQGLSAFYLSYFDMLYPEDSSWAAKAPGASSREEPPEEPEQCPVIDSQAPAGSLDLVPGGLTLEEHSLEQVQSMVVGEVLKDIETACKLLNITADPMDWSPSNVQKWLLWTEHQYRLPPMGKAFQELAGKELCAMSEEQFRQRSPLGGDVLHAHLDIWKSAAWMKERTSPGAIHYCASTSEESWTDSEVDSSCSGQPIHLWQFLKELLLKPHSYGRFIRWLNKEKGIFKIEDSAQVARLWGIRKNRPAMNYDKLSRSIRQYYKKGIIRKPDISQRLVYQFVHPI
An outline of the steps:
as §1

For the next assay, the target named is T5, ETV7 (Homo sapiens, UniProt Q9Y603 1-341).
T5 sequence: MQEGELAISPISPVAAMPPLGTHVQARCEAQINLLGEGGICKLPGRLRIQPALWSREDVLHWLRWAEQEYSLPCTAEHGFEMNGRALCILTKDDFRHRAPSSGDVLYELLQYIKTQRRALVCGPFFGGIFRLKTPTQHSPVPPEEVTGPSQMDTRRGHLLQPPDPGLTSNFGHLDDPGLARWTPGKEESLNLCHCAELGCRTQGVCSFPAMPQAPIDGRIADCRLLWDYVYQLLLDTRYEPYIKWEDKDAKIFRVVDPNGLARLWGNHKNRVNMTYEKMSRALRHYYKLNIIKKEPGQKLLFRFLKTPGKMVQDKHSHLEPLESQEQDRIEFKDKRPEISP
An outline of the steps: as §1

Another assay deals with T6, ELF5 (Homo sapiens, UniProt Q9UKW6-2 1-255).
T6 sequence: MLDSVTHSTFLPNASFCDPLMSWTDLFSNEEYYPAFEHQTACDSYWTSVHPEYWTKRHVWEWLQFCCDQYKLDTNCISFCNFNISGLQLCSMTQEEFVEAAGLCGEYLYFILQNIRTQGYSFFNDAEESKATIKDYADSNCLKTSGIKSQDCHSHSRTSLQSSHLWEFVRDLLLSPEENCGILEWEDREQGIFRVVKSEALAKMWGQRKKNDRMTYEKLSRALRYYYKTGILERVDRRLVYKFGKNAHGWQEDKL
An outline of the steps:
as §1

For a further assay, the target named is T7, ETV3 (Homo sapiens, UniProt P41162-2 1-143).
T7 sequence: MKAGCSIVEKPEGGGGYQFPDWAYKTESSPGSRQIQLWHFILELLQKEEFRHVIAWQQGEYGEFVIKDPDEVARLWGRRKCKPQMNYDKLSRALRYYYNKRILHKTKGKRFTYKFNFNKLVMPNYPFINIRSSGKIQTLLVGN
An outline of the steps: as §1

For another assay, the target named is ETV6 (Homo sapiens, UniProt P41212 1-452). An outline of the steps: as §1
Chain of ETV6 (P41212 whole entry): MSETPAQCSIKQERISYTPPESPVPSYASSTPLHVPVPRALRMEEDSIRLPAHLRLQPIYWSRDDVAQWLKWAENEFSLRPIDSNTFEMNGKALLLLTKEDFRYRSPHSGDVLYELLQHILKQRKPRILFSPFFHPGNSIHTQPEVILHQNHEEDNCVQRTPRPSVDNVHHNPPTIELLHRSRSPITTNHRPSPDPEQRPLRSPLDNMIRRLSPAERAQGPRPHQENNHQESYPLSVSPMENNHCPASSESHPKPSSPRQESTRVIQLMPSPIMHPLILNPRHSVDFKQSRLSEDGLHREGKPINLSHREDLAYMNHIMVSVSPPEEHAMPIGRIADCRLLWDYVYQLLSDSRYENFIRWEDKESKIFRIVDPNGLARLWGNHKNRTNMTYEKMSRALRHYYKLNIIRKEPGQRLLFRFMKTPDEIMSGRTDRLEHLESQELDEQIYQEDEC

For AACAAG, the binding signal with ERF was 1.19 fold enrichment (6-mer frequency, TF over GST control); with ETV3L, 1.18 fold enrichment (6-mer frequency, TF over GST control); in the assay with ETS2 it was 1.06 fold enrichment (6-mer frequency, TF over GST control); with SPDEF, 1.05 fold enrichment (6-mer frequency, TF over GST control); with ETV7, 1.14 fold enrichment (6-mer frequency, TF over GST control); with ELF5 it was 1.22 fold enrichment (6-mer frequency, TF over GST control). Besides, the binding signal with ETV3 was 1.11 fold enrichment (6-mer frequency, TF over GST control); in the assay with ETV6 it was 1.12 fold enrichment (6-mer frequency, TF over GST control).
In the case of TCCGTC, the binding signal with ERF was 1.16 fold enrichment (6-mer frequency, TF over GST control); with ETV3L it was 1.46 fold enrichment (6-mer frequency, TF over GST control); in the assay with ETS2, 1.3 fold enrichment (6-mer frequency, TF over GST control); with SPDEF it was 1.6 fold enrichment (6-mer frequency, TF over GST control); with ETV7 it was 1.14 fold enrichment (6-mer frequency, TF over GST control); in the assay with ELF5, 1.57 fold enrichment (6-mer frequency, TF over GST control). Further, the binding signal with ETV3 was 1.55 fold enrichment (6-mer frequency, TF over GST control); with ETV6 it was 1.37 fold enrichment (6-mer frequency, TF over GST control).
With GCTCTG, the binding signal with ERF was 1.03 fold enrichment (6-mer frequency, TF over GST control); in the assay with ETV3L it was 1.23 fold enrichment (6-mer frequency, TF over GST control); with ETS2, 1.12 fold enrichment (6-mer frequency, TF over GST control); with SPDEF, 1.06 fold enrichment (6-mer frequency, TF over GST control); with ETV7, 1.17 fold enrichment (6-mer frequency, TF over GST control); with ELF5, 1.02 fold enrichment (6-mer frequency, TF over GST control). The binding signal with ETV3 was 1.17 fold enrichment (6-mer frequency, TF over GST control); in the assay with ETV6 it was 1.17 fold enrichment (6-mer frequency, TF over GST control).
For GTCCTT, the binding signal with ERF is 1.14 fold enrichment (6-mer frequency, TF over GST control); with ETV3L, 1.29 fold enrichment (6-mer frequency, TF over GST control); with ETS2, 1.28 fold enrichment (6-mer frequency, TF over GST control); with SPDEF it was 1.29 fold enrichment (6-mer frequency, TF over GST control); with ETV7 it was 1.11 fold enrichment (6-mer frequency, TF over GST control); with ELF5, 1.43 fold enrichment (6-mer frequency, TF over GST control). The binding signal was 1.18 fold enrichment (6-mer frequency, TF over GST control) with ETV3 and 1.26 fold enrichment (6-mer frequency, TF over GST control) with ETV6.
For the sequence GGCCTA, the binding signal with ERF is 1.19 fold enrichment (6-mer frequency, TF over GST control); with ETV3L it was 1.15 fold enrichment (6-mer frequency, TF over GST control); in the assay with ETS2, 1.19 fold enrichment (6-mer frequency, TF over GST control); with SPDEF it was 1.29 fold enrichment (6-mer frequency, TF over GST control); with ETV7 it was 1.26 fold enrichment (6-mer frequency, TF over GST control); in the assay with ELF5 it was 1.13 fold enrichment (6-mer frequency, TF over GST control). Moreover, the binding signal with ETV3 is 1.3 fold enrichment (6-mer frequency, TF over GST control); with ETV6 it was 1.17 fold enrichment (6-mer frequency, TF over GST control).
Turning to CTCGCT, the binding signal with ERF was 1.78 fold enrichment (6-mer frequency, TF over GST control); in the assay with ETV3L, 1.87 fold enrichment (6-mer frequency, TF over GST control); in the assay with ETS2, 1.67 fold enrichment (6-mer frequency, TF over GST control); with SPDEF, 1.62 fold enrichment (6-mer frequency, TF over GST control); in the assay with ETV7, 1.54 fold enrichment (6-mer frequency, TF over GST control); with ELF5, 1.55 fold enrichment (6-mer frequency, TF over GST control). Moreover, the binding signal is 1.51 fold enrichment (6-mer frequency, TF over GST control) with ETV3 and 1.64 fold enrichment (6-mer frequency, TF over GST control) with ETV6.
For CCTACA, the binding signal in the assay with ERF is 1.23 fold enrichment (6-mer frequency, TF over GST control); with ETV3L it was 1.35 fold enrichment (6-mer frequency, TF over GST control); with ETS2, 1.19 fold enrichment (6-mer frequency, TF over GST control); with SPDEF, 1.17 fold enrichment (6-mer frequency, TF over GST control); with ETV7, 1.15 fold enrichment (6-mer frequency, TF over GST control); with ELF5 it was 1.41 fold enrichment (6-mer frequency, TF over GST control). In addition, the binding signal with ETV3 is 1.29 fold enrichment (6-mer frequency, TF over GST control); in the assay with ETV6, 1.29 fold enrichment (6-mer frequency, TF over GST control).
CTCAGT: the binding signal is 1.11 fold enrichment (6-mer frequency, TF over GST control) with ERF; 1.18 fold enrichment (6-mer frequency, TF over GST control) with ETV3L; 1.1 fold enrichment (6-mer frequency, TF over GST control) with ETS2; 1.06 fold enrichment (6-mer frequency, TF over GST control) with SPDEF; 1.12 fold enrichment (6-mer frequency, TF over GST control) with ETV7; 1.09 fold enrichment (6-mer frequency, TF over GST control) with ELF5. The binding signal was 1.24 fold enrichment (6-mer frequency, TF over GST control) with ETV3 and 1.08 fold enrichment (6-mer frequency, TF over GST control) with ETV6.
